Screens (PubChem)
Autophagy HCS: modulators of autophagy; MEF GFP-LC3 puncta imaging; test concentration mostly 10 µM; calls only at 10 µM (by protocol); 190,000 compounds, 0.98% hits; AID 463193;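 active = percentage of spot-positive cells more than 3 SD above its plate mean, without a fluorescence outlier flag or 80% toxicity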;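 also: spot-positive cell cutoff set from DMSO-treated cells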
Lmaj promast: inhibitors of Leishmania major promastigote growth; Leishmania major promastigotes, resazurin fluorescence viability; AID 1063; inhibition, % at 10 µM; 200,000 compounds, 9% hits; in the data active = inhibition above about 50%;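 also: promastigotes grown with compound for 44 hours at 28 °C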
INS promoter inh: TRM-6 insulin promoter activity inhibition; 130,000 compounds, 0.9% hits; AID 1273; TRM-6 cells (human fetal islet line), insulin promoter-eGFP reporter, imaging; reporter expression induced with tamoxifen; inhibition, % at 2 µM;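 active = inhibition above the mean plus 3 SD, with well images judged a real hit on visual review, cut at about 60% in these data, passing the limit was not always enough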
WT yeast gro inh: growth inhibition of WT yeast, mitochondrial fusion screen. inhibition, % at 10 µM. mitochondrial fusion phenotypic screen, WT strain. 190,000 compounds, 2.1% hits; in the data active = inhibition above about 58%; tested in S. cerevisiae
Insulin prom up: MIN6 insulin promoter up-regulation. z-score at 5 µM. AID 1625. MIN6 insulin promoter-GFP reporter, high-content imaging; stronger effect = higher value. 190,000 compounds, 0.3% hits;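 active = z-score above 3 at 5 µM with at least 500 cells counted in the well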
L major 1uM: L. major promastigote growth inhibition, 1 uM repeat; inhibition, % at 1 µM; shares compounds with Lmaj promast; 1,100 compounds, 13% hits; resazurin fluorescence, 48 h;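 active = inhibition above about 50% in both repeat tests, limit read from the data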
* hit, by the source's call; i = inactive; u = inconclusive; x = no result given; + = active, no number. Most compounds without a hit are left out; they make up all but 11% or so of the library.

SMILES | Autophagy HCS | Lmaj promast | INS promoter inh | WT yeast gro inh | Insulin prom up | L major 1uM
CCOC(=O)c1c(C)oc2c1C(=O)c1ccccc1C2=O | i | 98* | x | 42 | -1.7 | 14
Cc1ccc(S(=O)(=O)NNC(=O)NC23CC4CC(CC(C4)C2)C3)cc1 | i | -1 | 7 | -5 | -0.08 | x
CC1Cc2ccccc2N1C(=S)Nc1ccc(S(N)(=O)=O)cc1 (centres undefined) | i | 80* | -5 | -13 | -0.56 | -22
CCOc1ccc(-n2c(SCC(N)=O)nc3c([nH]c4ccccc43)c2=O)cc1 | i | 68* | x | 13 | -1.2 | 2
Nc1nc(-c2ccccc2)c(-c2ccccc2)s1 | i | -6 | 0 | 3 | -0.87 | x
COc1ccc(/C=C/c2cc[n+](C(=O)Cc3ccccc3)cc2)cc1 | i | 100* | x | 5 | -0.35 | 98*
OC(CC1CC12c1ccccc1-c1ncccc12)(c1ccccc1)c1ccccc1 (centres undefined) | i | 69* | 29 | 74* | x | 9
CC(C)NC(=O)CN1CCN(C(=O)CCl)CC1 | i | -7 | 8 | -10 | 0.03 | x
CCOC(=O)C1CCN(C(=S)Nc2cc(OC)c(OC)cc2C(=O)OC)CC1 | i | 61* | 64 | 14 | 0.21 | 8
CCSCc1nnc(SCC(=O)Nc2nc(C)cs2)n1C | i | -3 | 12 | 6 | 0.26 | x
CCCc1c(O)c2ccccc2n(-c2ccccc2)c1=O | i | -7 | -4 | -16 | x | x
FC(F)(F)c1nnc(-c2ccccc2)nc1Sc1ccccc1 | i | 52* | -30 | 21 | x | 39
Cc1cc(Oc2ccc(=O)[nH]n2)nc(Cl)n1 | x | x | x | x | 0.18 | x
OC(COCC1COc2ccccc2O1)CN1CCN(c2ccccc2F)CC1 (centres undefined) | i | 65* | -34 | 5 | -0.83 | -10
CCOC(=O)c1c(C)n(C)c2cc(Br)c(OC)cc12 | i | -1 | x | 18 | 0.22 | x
Cc1c(O)ccc(/C(Cc2ccc3ccccc3n2)=N\O)c1O | i | 59* | 2 | -9 | -0.32 | -10
CCOC(=O)CNC(=O)c1ccc(OCC(F)(F)F)cc1 | i | -2 | x | 3 | 1.3 | x
COc1ccc(C2CC2C(C)=O)cc1 (centres undefined) | i | -10 | x | -11 | -0.95 | x
Cc1cccc(NCCC(=O)c2ccc(Br)cc2)c1 | i | 54* | x | 1 | -0.35 | -11
COc1cccc(CC(NC(C)=O)C(=O)NC2CCN(S(=O)(=O)c3ccc(C)cc3)CC2)c1OC (centres undefined) | i | -6 | -12 | -5 | -0.23 | x
CC(C)CCn1c(O)c(N=Nc2ccccn2)c2ccccc21 | i | 69* | 3 | 68* | 2.2 | -7
CN(C)c1cc[n+](Cc2c(Cl)cccc2Cl)cc1 | i | 84* | 6 | 34 | x | -2
CC1CCCCC1NC(=O)C1CC=CCC1C(=O)O (centres undefined) | i | 55* | 19 | -20 | 0.36 | -16
CCc1nc2c(cnn2-c2ccc(Cl)cc2)c(=O)n1-c1ccc(OC)cc1 | i | 17 | u | 53 | -1.4 | x
COc1ccc(C(N)CCc2ccc(C)o2)cc1 (centres undefined) | i | 54* | x | 26 | -0.59 | -15
SMILES | Autophagy HCS | Lmaj promast | INS promoter inh | WT yeast gro inh | Insulin prom up | L major 1uM
Cc1cccn2c(NC(=O)c3cccs3)c(-c3ccccc3)nc12 | i | 3 | x | 6 | 0.03 | x
Cc1ccc(S(=O)(=O)NNC(=O)C2CCN(Cc3ccccc3)CC2)cc1 | i | 85* | 21 | -32 | 0.17 | 4
COc1ccc(/C(C)=N/OCC(=O)N2CC3(C)CC2CC(C)(C)C3)cc1 (centres undefined) | i | 63* | -36 | 29 | -0.19 | -6
C(=C\c1nnc2c3ccccc3ncn12)/c1ccccc1 | i | 55* | 21 | 10 | 1.9 | -23
COCCn1nnnc1C(c1ccc(OC)c(OC)c1)N1CCc2ccccc21 (centres undefined) | i | -6 | x | 6 | -1.2 | x
CCOP(=O)(c1ccccc1)c1nc(-c2ccccc2C)oc1N1CCCCC1 (centres undefined) | i | 50* | x | 1 | x | -16
CN1CCCC1CCNC1C2CC3CC(C2)CC1C3 (centres undefined) | i | 53* | -63 | 12 | -1.2 | -18
COC(=O)Cc1cc(=O)[nH]c(/N=C(\N)Nc2ccc(C(C)C)cc2)n1 | i | 1 | x | -8 | 0.09 | x
Cc1ccccc1NC(=S)N1CCC(NC(=O)c2ccco2)CC1 | i | -1 | -33 | -15 | x | x
COc1ccc(NC(=O)COC(=O)c2ccc(S(=O)(=O)N(C)c3ccccc3OC)cc2)c(OC)c1 | i | 99* | x | -9 | 0.48 | -6
Cc1nn(Cc2ccccc2)c(C)c1NC(=O)c1cc2nc(-c3ccco3)cc(C(F)(F)F)n2n1 | i | 21 | x | -14 | -0.27 | x
CCCCn1c(N)c(N(CC)C(=O)CSc2nnnn2-c2cc(C)ccc2C)c(=O)[nH]c1=O | i | 24 | -50 | 3 | -0.02 | x
CN(C(=O)CS(=O)(=O)c1cccc(Cl)c1)c1ccccc1 | i | -4 | 45 | -2 | x | x
OC[C@@H]1CCCN1Cc1cn(-c2ccccc2)nc1-c1ccc2c(c1)OCO2 | i | 14 | x | -9 | -0.22 | x
CCNC(=S)N/N=C/c1ccc(C#N)cc1 | i | -2 | -57 | -9 | 0.08 | x
Cc1cccc(Nc2nc(N3CCN(C)CC3)nc(N)c2[N+](=O)[O-])c1 | i | 96* | x | 3 | 2.3 | -3
CC(CCc1ccccc1)NC(=O)COc1ccc(S(=O)(=O)N2CCOCC2)cc1[N+](=O)[O-] (centres undefined) | i | -3 | -47 | -7 | 0.22 | x
O=C(Nc1cccc(-c2nnn(CC(=O)N3CCc4ccccc4C3)n2)c1)C1CCC1 | i | 99* | -30 | -3 | 1.2 | -2
COc1ccc2c(c1)CC/C(=C/c1ccco1)C2=O | i | -6 | -33 | 3 | -0.46 | x
Cc1ccc(C(C)C)c(OCc2nn(CC(=O)c3ccc(Cl)cc3)c3[n+]2CCCCC3)c1 | i | 98* | x | 38 | -4.3 | 11
O=[N+]([O-])c1cc(S(=O)(=O)Nc2ccccc2)ccc1-n1nnc2ccccc21 | i | 66* | 8 | -15 | 1.5 | -13
CC(C)C1N=C(c2ccc3c(c2)OCO3)CC(c2ccccc2O)N1 (centres undefined) | i | 99* | 19 | 18 | 1.1 | 26
O=C(Cc1cnn(-c2ccccc2)c1)c1ccc(O)c(O)c1O | i | -9 | -31 | -11 | -0.54 | x
CC(C(=O)NN)c1ccc([N+](=O)[O-])cc1 (centres undefined) | i | -1 | x | 5 | 0.42 | x
